According to paper PMC11995724, “Antibiotic target discovery by integrated phenotypic and activity-based profiling of electrophilic fragments” (Cell chemical biology, 2025):
Among all 3,200 compounds or so, about 75 (2%) showed an effect of 50% or more. The entries come from a sample that favours strong results as a whole.

These molecules were tested on T1, S. aureus MSSA476. Conditions: relative growth, OD600, TSB; 25 µM; inhibitor.
T1 construct: MSSA476
Set-up: species or system S. aureus MSSA476 (TSB) or V. cholerae SAD30 (LB); 384-well bacterial growth screen at 25 uM, OD600 relative to DMSO control

Row | SMILES | % of control remaining [%]
1 | Cc1cc(C(=O)CCl)c(C)n1CCc1ccc(Cl)cc1 [10-N16, 2-chloro-1-{1-[2-(4-chlorophenyl)ethyl]-2,5-dimethyl-1H-pyrrol-3-yl}ethan-1-one] | 5.9375
2 | O=C(CCl)c1ccc2c(c1)-c1ccccc1C2 [10-H17, 2-chloro-1-(9H-fluoren-3-yl)ethan-1-one] | 1.875
3 | N#CCCSc1ccccc1NC(=O)CCl [6-N12, 2-chloro-N-{2-[(2-cyanoethyl)sulfanyl]phenyl}acetamide] | 88.439
4 | N#Cc1ccc(N2C(=O)C=CC2=O)cc1 [10-B09, 4-(2,5-dioxo-2,5-dihydro-1H-pyrrol-1-yl)benzonitrile] | 133.438
5 | CS(=O)(=O)Nc1ccc(C(=O)CCl)cc1 [10-D19, N-[4-(2-chloroacetyl)phenyl]methanesulfonamide] | 28.125
6 | CCN(Cc1ccc(C#N)cc1F)C(=O)CCl [5-H08, 2-chloro-N-[(4-cyano-2-fluorophenyl)methyl]-N-ethylacetamide] | 105.282
7 | N#CC(=Cc1ccc(Cl)cc1)C(=O)Nc1ccncc1 [8-K20, 3-(4-chlorophenyl)-2-cyano-N-(pyridin-4-yl)prop-2-enamide] | 95.6017
8 | Cl.O=C(CCl)c1ccncc1 [10-M09, 2-chloro-1-(pyridin-4-yl)ethan-1-one hydrochloride] | 111.875
9 | O=C1CCCc2cc(C(=O)CCl)ccc2N1 [10-M20, 7-(2-chloroacetyl)-2,3,4,5-tetrahydro-1H-1-benzazepin-2-one] | 137.5
10 | COC(=O)c1c(C(=O)CCl)c(C)n(C(C)C)c1C [10-K21, methyl 4-(2-chloroacetyl)-2,5-dimethyl-1-(propan-2-yl)-1H-pyrrole-3-carboxylate] | 119.375
11 | Cc1ccc(-n2c(C)cc(C(=O)CCl)c2C)cc1C [10-B14, 2-chloro-1-[1-(3,4-dimethylphenyl)-2,5-dimethyl-1H-pyrrol-3-yl]ethan-1-one] | 1.25
12 | Cc1ccc(C2=NN(C(=O)CCl)C(c3cccs3)C2)cc1 (stereo not shown) [4-O22, 2-chloro-1-[3-(4-methylphenyl)-5-(thiophen-2-yl)-4,5-dihydro-1H-pyrazol-1-yl]ethan-1-one] | 88.0419
13 | O=C(CCl)c1c[nH]c2ccc(F)cc12 [10-O11, 2-chloro-1-(5-fluoro-1H-indol-3-yl)ethan-1-one] | 120.625
14 | Cc1ccc(C=C(C#N)C(=O)NC2CCCCC2)cc1C [8-G10, 2-cyano-N-cyclohexyl-3-(3,4-dimethylphenyl)prop-2-enamide] | 108.216
15 | Cn1cc(C(=O)CCl)nn1 [10-M19, 2-chloro-1-(1-methyl-1H-1,2,3-triazol-4-yl)ethan-1-one] | 87.5
16 | CC(Cl)C(=O)N1CCn2c(nn(CC(=O)N(C)C)c2=O)C1 (stereo not shown) [7-K17, 2-[7-(2-chloropropanoyl)-3-oxo-2H,3H,5H,6H,7H,8H-[1,2,4]triazolo[4,3-a]pyrazin-2-yl]-N,N-dimethylacetamide] | 89.4819
